# Data: ChEMBL document CHEMBL2218924, “A broad activity screen in support of a chemogenomic map for kinase signalling research and drug discovery” (Biochem J, 2013)
# How the values were obtained:
# [1] = target: T1, Ephrin type-A receptor 3 (Homo sapiens) (UniProt P29320); details: at 10 µM
# T1 sequence (whole entry): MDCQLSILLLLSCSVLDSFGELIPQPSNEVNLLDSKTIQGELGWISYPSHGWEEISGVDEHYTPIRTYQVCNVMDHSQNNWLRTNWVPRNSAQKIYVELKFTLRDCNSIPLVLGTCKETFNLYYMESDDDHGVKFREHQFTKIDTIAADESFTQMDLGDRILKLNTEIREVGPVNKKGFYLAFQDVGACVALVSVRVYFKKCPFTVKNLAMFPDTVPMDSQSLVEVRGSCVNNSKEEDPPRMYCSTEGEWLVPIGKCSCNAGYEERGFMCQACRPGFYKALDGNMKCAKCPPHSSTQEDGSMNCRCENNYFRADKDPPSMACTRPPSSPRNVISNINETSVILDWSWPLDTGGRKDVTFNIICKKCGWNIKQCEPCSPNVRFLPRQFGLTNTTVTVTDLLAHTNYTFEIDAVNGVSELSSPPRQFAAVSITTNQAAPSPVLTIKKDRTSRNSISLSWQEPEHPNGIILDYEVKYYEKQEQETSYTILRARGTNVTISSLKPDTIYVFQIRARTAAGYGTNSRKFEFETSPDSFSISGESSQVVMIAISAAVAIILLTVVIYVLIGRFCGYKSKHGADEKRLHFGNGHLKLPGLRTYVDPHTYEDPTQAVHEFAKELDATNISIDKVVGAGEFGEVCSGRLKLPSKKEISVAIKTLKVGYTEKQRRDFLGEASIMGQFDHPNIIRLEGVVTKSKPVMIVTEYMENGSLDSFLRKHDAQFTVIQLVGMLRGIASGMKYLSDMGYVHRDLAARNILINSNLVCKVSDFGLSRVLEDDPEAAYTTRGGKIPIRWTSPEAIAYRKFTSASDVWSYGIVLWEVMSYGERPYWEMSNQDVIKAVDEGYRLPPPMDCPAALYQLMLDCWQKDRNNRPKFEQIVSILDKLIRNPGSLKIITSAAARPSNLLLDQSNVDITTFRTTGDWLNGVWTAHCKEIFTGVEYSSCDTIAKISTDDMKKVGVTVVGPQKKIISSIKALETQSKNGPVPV
# [2] = target: Ephrin type-A receptor 4 (Homo sapiens) (UniProt P54764); details: at 10 µM
# Sequence of Ephrin type-A receptor 4 (Homo sapiens) (P54764 whole entry): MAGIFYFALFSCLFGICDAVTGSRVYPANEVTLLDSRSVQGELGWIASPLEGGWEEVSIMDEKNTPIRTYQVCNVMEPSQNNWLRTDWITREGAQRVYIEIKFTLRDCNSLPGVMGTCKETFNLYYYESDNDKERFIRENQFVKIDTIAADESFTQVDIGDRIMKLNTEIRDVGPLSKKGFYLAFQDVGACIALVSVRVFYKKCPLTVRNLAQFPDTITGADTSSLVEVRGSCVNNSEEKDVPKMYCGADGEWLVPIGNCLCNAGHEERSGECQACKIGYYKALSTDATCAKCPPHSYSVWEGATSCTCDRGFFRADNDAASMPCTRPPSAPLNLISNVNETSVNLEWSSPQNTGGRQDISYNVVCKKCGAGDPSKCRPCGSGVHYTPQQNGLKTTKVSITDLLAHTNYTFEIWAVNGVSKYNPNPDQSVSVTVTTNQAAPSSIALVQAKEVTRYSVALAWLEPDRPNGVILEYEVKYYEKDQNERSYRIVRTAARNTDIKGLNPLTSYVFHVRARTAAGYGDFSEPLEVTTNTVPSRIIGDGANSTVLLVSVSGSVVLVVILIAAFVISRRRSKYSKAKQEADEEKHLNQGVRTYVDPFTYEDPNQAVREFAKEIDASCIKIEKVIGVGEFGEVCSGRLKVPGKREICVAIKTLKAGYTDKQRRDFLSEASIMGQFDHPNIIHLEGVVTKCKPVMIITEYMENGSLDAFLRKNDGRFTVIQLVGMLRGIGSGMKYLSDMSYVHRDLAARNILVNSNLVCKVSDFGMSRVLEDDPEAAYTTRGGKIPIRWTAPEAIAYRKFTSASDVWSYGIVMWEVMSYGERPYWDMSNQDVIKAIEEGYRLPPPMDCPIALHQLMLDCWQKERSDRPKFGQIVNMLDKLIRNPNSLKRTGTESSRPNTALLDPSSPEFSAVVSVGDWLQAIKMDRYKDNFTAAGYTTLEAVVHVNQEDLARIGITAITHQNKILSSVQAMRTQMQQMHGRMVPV
# [3] = target: Ephrin type-A receptor 7 (Homo sapiens) (UniProt Q15375); details: at 10 µM
# Sequence of Ephrin type-A receptor 7 (Homo sapiens) (Q15375 28-998 limits assumed): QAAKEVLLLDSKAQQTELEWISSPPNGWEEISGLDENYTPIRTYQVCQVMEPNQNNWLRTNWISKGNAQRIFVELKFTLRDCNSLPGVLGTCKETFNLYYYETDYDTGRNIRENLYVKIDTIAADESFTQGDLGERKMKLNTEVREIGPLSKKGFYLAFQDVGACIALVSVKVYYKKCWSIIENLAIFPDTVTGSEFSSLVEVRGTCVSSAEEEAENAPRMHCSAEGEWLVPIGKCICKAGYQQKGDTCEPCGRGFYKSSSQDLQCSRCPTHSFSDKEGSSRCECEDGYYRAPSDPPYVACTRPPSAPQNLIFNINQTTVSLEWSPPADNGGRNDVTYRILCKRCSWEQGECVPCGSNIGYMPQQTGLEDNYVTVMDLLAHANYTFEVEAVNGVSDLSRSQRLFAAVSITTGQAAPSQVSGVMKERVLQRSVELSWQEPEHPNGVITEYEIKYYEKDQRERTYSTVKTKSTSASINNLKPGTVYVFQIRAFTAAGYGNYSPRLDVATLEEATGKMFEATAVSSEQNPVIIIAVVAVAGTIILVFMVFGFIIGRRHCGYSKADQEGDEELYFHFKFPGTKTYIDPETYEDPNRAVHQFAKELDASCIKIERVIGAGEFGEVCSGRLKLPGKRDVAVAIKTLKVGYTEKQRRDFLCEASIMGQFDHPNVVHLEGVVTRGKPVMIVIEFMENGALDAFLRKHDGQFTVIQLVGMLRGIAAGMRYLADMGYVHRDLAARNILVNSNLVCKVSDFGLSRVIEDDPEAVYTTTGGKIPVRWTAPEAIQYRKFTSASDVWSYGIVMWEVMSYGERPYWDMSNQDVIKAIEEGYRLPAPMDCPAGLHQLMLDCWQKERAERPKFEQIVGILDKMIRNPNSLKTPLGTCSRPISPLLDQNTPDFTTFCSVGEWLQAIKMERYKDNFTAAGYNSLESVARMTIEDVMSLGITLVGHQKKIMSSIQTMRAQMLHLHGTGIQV
# [4] = target: T2, Ephrin type-B receptor 1 (Homo sapiens) (UniProt P54762); details: at 1 µM
# T2 sequence (whole entry): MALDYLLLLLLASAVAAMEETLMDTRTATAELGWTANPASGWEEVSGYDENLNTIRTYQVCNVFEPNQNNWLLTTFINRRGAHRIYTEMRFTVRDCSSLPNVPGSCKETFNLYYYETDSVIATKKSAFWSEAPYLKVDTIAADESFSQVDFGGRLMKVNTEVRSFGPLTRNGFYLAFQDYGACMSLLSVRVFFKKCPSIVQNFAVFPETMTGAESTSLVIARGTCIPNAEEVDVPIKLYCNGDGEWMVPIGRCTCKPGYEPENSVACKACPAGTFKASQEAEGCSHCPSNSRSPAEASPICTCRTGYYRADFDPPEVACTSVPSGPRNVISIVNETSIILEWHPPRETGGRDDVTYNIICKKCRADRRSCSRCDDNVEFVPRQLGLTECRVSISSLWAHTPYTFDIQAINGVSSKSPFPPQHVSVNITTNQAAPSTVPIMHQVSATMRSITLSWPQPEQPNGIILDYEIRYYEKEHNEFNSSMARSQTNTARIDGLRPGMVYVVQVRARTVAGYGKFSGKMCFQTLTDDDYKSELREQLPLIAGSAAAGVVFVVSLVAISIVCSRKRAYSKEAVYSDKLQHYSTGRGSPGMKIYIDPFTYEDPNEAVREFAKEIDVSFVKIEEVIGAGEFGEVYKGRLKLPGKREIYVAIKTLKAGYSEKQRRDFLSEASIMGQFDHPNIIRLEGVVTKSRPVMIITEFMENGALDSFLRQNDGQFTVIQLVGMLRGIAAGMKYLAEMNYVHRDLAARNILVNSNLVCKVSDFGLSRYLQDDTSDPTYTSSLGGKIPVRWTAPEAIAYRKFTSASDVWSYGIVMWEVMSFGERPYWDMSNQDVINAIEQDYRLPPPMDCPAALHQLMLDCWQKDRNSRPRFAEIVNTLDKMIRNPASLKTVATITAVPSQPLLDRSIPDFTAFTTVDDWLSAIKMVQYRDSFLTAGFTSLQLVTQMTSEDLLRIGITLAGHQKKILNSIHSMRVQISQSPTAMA
# [5] = target: T2, Ephrin type-B receptor 1 (Homo sapiens); details: at 10 µM
# [6] = target: T3, Ephrin type-B receptor 2 (Homo sapiens) (UniProt P29323); details: at 1 µM
# T3 sequence (whole entry): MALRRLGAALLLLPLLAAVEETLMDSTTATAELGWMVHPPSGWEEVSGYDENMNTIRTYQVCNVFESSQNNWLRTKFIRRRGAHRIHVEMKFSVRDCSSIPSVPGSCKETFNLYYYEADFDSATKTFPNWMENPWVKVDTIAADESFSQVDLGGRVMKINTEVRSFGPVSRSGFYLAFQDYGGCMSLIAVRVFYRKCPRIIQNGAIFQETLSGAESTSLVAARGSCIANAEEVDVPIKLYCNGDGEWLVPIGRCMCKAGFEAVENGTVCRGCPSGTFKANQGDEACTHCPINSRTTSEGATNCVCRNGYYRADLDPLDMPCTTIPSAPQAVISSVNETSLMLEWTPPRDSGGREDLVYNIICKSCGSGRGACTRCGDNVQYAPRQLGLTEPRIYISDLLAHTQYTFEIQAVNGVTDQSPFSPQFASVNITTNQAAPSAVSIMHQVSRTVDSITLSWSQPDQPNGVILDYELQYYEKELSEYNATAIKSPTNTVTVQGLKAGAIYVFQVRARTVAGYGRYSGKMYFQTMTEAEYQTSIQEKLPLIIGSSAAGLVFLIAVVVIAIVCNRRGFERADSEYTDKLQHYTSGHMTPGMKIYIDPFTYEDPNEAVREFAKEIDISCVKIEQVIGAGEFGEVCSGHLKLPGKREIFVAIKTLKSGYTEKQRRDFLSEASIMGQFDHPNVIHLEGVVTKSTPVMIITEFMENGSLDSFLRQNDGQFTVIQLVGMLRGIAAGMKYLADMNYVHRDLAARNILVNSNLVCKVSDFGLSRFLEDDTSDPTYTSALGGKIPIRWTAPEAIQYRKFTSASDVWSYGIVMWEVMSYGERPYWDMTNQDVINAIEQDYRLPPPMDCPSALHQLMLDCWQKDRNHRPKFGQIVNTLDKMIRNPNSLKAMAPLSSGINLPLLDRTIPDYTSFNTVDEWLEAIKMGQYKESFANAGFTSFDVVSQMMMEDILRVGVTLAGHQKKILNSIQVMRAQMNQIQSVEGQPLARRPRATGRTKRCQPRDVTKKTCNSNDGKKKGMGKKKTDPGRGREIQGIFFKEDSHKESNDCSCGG
# [7] = target: T3, Ephrin type-B receptor 2 (Homo sapiens); details: at 10 µM
# [8] = target: T4, Ephrin type-B receptor 3 (Homo sapiens) (UniProt P54753); details: at 1 µM
# T4 sequence (whole entry): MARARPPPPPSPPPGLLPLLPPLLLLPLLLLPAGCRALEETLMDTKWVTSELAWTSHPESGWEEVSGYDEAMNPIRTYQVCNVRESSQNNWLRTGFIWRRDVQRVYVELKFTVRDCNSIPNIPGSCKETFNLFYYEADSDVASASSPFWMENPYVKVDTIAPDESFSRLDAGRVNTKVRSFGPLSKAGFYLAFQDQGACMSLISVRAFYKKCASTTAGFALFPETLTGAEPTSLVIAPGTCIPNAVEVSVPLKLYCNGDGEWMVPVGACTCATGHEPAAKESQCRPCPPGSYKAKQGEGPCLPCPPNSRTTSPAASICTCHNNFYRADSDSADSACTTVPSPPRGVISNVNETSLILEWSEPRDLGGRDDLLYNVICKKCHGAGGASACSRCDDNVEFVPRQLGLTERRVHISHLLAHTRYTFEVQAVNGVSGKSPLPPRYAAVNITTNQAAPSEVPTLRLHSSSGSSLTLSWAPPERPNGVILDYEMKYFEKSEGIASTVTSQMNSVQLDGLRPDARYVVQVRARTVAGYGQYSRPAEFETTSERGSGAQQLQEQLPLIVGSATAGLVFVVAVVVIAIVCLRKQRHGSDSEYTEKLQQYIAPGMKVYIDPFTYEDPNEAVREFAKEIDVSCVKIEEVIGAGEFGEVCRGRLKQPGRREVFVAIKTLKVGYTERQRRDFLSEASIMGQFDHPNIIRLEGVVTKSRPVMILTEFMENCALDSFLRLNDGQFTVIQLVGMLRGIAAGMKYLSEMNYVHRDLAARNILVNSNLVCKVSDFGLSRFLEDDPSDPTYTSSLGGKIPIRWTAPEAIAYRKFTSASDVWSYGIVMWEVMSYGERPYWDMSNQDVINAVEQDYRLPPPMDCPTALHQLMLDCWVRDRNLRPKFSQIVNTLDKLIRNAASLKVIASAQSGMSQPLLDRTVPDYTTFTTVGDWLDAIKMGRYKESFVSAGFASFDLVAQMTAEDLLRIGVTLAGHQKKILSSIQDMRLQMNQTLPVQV
# [9] = target: T4, Ephrin type-B receptor 3 (Homo sapiens); details: at 10 µM
# [10] = target: T5, Ephrin type-B receptor 4 (Homo sapiens) (UniProt P54760); details: at 1 µM
# T5 sequence (whole entry): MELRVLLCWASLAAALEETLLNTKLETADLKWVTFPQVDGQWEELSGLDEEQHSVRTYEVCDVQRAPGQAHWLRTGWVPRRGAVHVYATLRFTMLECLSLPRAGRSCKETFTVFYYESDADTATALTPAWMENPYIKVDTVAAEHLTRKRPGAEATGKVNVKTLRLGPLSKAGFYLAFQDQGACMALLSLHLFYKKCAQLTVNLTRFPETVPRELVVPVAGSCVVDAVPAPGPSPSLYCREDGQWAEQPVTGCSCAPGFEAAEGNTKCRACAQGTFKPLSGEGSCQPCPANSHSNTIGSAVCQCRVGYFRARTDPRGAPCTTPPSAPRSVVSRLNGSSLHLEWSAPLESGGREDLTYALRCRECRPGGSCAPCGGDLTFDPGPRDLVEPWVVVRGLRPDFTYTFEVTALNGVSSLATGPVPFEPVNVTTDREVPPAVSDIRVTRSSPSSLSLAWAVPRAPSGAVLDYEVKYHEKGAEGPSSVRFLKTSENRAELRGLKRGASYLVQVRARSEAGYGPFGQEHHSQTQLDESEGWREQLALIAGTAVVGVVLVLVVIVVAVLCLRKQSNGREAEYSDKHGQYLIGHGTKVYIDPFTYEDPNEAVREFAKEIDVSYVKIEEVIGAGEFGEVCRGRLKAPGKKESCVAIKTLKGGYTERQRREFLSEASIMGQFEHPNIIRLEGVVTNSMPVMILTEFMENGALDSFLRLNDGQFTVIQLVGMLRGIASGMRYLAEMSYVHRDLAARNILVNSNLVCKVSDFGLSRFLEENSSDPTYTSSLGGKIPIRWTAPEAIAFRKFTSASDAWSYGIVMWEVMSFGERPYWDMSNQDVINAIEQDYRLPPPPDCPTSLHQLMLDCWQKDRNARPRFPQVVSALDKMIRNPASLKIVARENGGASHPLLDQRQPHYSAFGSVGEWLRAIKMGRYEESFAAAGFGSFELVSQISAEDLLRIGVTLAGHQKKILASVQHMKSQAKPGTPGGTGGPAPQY
# [11] = target: T5, Ephrin type-B receptor 4 (Homo sapiens); details: at 10 µM
# [12] = target: Receptor tyrosine-protein kinase erbB-4 (Homo sapiens) (UniProt Q15303); details: at 1 µM
# Sequence of Receptor tyrosine-protein kinase erbB-4 (Homo sapiens) (Q15303 whole entry): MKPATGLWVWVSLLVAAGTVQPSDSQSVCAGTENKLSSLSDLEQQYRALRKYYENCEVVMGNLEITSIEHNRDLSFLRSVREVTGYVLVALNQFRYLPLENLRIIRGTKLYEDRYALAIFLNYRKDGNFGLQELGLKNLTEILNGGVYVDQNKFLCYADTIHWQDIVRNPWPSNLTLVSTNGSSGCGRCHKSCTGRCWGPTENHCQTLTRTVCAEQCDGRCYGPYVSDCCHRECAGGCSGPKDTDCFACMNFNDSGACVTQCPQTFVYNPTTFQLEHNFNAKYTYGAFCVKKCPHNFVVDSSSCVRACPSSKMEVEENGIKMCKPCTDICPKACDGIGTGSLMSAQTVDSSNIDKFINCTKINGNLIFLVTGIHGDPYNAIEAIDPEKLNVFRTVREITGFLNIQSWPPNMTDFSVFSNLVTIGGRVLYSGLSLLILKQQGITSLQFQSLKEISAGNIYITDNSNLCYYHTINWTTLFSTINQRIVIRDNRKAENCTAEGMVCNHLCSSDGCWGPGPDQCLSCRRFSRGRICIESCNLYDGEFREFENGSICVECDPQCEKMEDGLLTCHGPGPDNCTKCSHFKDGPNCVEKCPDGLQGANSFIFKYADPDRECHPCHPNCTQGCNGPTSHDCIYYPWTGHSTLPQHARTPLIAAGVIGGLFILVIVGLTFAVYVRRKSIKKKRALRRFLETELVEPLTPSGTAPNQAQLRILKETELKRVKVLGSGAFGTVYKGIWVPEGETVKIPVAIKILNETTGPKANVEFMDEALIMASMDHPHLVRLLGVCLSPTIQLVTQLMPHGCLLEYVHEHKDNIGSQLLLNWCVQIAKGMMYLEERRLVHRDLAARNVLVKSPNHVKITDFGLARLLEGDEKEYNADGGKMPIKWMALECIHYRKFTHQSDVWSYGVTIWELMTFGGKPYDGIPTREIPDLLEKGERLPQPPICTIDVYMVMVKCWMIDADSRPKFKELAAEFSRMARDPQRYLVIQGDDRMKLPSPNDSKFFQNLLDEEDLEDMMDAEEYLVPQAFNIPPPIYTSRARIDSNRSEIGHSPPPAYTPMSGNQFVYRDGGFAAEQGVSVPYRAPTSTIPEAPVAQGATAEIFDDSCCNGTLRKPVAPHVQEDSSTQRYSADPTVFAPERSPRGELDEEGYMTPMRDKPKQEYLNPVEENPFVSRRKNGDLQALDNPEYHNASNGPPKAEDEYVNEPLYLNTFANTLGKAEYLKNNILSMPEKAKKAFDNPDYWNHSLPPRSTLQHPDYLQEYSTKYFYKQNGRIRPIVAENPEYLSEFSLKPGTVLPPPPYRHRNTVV
# [13] = target: Receptor tyrosine-protein kinase erbB-4 (Homo sapiens) (UniProt Q15303); details: at 10 µM
# [14] = target: Focal adhesion kinase 1 (Homo sapiens) (UniProt Q05397); details: at 1 µM
# Sequence of Focal adhesion kinase 1 (Homo sapiens) (Q05397 2-1052 limits assumed): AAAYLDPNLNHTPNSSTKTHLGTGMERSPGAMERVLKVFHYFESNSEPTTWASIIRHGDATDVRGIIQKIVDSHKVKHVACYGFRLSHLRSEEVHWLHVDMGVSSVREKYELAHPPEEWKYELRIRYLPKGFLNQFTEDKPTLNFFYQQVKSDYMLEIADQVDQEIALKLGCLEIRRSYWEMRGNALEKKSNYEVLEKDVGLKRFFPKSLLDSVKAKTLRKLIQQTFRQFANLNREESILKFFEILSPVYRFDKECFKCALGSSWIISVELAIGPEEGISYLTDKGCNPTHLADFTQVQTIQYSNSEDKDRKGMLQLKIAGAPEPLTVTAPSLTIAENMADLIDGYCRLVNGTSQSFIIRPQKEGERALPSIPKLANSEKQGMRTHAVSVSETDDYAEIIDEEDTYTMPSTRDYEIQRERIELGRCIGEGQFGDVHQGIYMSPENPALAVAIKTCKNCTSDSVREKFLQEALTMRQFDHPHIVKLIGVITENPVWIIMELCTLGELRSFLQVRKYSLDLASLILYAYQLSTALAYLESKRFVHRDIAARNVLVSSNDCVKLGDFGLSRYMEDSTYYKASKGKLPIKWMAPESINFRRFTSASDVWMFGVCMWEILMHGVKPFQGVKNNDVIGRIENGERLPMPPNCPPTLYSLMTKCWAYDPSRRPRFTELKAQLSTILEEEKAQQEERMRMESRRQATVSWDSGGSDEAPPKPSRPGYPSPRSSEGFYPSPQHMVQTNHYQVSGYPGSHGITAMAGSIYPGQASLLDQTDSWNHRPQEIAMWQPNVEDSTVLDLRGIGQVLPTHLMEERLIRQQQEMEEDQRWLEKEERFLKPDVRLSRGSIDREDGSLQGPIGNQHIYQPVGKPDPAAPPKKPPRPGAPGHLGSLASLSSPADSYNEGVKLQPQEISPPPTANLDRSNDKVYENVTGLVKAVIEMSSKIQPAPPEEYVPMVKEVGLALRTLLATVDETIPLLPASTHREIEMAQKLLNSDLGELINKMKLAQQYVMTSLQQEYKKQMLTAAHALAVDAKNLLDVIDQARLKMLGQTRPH
smiles,measurement,setting,value
c1cc(-c2cnn3cc(-c4ccc(OCCN5CCCCC5)cc4)cnc23)ccn1,residual activity,[1],7%
same,residual activity,[2],39%
same,residual activity,[3],51%
same,residual activity,[4],37%
same,residual activity,[5],0%
same,residual activity,[6],25%
same,residual activity,[7],0%
same,residual activity,[8],118% (inactive)
same,residual activity,[9],117%
same,residual activity,[10],20%
same,residual activity,[11],-1%
same,residual activity,[12],129%
same,residual activity,[13],100%
same,residual activity,[14],123%
